The results in this text go back to PubChem BioAssay.

The source made the active and inactive calls. Unless noted, no rule for the calls is given here.

Experiment [1] in a line: anti-His antibody binders, primary screen, artefact control for SMM control protein annotation, biochemical, small-molecule microarray, 635 nm fluorescence (AID 1128).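 Also: score merges feature fluorescence with signal-to-noise for each printed compound spot.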 The note with it: anti-His Alexa647 antibody binding, higher = more signal.
Experiment [2] deals with Human papillomavirus type 1a E7 protein (residues 1-88). The experiment can be described thus: HPV1a E7 small-molecule binders, primary screen, biochemical, small-molecule microarray, residues 1-88, 635 nm (AID 1129). The note with it: small-molecule microarray binding, fluorescence 635 nm; higher = more signal.
Experiment [3] deals with Focal adhesion kinase 1 (Homo sapiens) (UniProt Q05397). The experiment can be described thus: small-molecule microarray binders of FAK, primary screen, biochemical, 635/667 nm fluorescence, BSA, DTT (AID 1130).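 Also: composite of spot emission at 667 nm and signal to noise over triplicate slides.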 Conditions: PTK2 binding, 635 nm fluorescence, higher = more signal.
Sequence of Focal adhesion kinase 1 (Homo sapiens) (Q05397 whole entry, looked up): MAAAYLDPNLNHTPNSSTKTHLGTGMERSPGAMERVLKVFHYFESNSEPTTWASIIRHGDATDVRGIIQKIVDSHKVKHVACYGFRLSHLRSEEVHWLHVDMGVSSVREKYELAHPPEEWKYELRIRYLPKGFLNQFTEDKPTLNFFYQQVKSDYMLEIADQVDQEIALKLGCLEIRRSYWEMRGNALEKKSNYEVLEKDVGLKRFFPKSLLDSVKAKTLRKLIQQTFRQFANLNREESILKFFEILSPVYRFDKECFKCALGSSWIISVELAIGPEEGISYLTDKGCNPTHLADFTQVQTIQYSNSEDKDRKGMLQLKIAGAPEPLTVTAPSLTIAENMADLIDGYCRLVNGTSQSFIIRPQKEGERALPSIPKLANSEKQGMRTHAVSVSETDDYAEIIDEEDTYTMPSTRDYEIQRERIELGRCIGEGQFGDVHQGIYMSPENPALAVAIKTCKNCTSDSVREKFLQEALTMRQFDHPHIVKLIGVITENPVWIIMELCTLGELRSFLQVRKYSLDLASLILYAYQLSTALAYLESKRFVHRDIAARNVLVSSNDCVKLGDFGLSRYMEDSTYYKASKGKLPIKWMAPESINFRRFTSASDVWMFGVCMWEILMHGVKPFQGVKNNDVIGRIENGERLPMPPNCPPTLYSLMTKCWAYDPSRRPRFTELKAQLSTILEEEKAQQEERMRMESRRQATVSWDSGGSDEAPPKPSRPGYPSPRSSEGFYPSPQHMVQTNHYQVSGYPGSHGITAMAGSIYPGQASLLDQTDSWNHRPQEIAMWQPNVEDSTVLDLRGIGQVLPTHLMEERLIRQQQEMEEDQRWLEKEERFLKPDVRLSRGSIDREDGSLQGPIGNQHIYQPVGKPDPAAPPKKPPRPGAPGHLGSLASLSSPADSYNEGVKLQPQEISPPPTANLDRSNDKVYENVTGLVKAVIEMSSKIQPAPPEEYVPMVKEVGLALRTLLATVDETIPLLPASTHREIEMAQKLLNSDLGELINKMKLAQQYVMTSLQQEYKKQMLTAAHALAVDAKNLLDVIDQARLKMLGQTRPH
The test system of experiment [4] is Fibrinogen (Alexa647-labelled). The experiment can be described thus: fibrinogen binders on compound microarrays, profiling panel, artefact control for SMM control-protein annotation, biochemical, small-molecule microarray, 635/667 nm fluorescence (AID 1131).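 Also: z-score merges 667 nm fluorescence with per-spot signal-to-noise over triplicate slides.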 The note with it: fibrinogen-A647 binding fluorescence, higher = more signal.
In experiment [5] the target is Follistatin (Homo sapiens) (UniProt P19883). The experiment can be described thus: follistatin binders on small-molecule microarrays, primary screen, biochemical, small-molecule microarray, 635/667 nm fluorescence (AID 1132). Conditions: FST binding, 635 nm fluorescence, higher = more signal.
Sequence of Follistatin (Homo sapiens) (P19883 whole entry, looked up): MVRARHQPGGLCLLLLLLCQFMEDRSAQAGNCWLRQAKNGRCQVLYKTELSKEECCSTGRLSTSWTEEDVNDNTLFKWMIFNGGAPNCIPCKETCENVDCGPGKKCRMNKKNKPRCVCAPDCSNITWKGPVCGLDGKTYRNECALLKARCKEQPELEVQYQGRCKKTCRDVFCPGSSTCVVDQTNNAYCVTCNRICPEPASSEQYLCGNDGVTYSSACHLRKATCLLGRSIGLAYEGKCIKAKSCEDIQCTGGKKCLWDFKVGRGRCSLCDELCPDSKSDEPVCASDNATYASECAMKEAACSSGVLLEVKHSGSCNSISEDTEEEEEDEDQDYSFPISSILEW
Experiment [6] has as its target Fibroblast growth factor 2 (Homo sapiens) (UniProt P09038). The experiment can be described thus: FGF2 binders on small-molecule microarrays, primary screen, biochemical, small-molecule microarray, 635/667 nm fluorescence (AID 1133). Conditions: small-molecule microarray binding, FGF2, fluorescence 635/667; higher = more signal.
Experiment [7] is described as follows: mitochondrial membrane potential change in A549 cells, profiling panel, cell-based, JC-1 fluorescence, basal, 24 h, 100 nL (AID 1138).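 Also: A549 lung adenocarcinoma cells under basal conditions with no added stimulus; test concentration not given here.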 The note with it: higher = more signal.
In another experiment the test system is Lefty1. The experiment can be described thus: Lefty1 binders on small-molecule microarrays, primary screen, biochemical, small-molecule microarray, 635/667 nm fluorescence (AID 1139). The note with it: small-molecule microarray binding, fluorescence 635/667; higher = more signal.
The subject of experiment [8] is wheat germ agglutinin (Triticum aestivum), Alexa647-labelled. The experiment can be described thus: wheat germ agglutinin binders on compound microarrays, profiling panel, artefact control for SMM control-protein annotation, biochemical, small-molecule microarray, 635/667 nm fluorescence (AID 1140).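 Also: score merges 667 nm feature emission with signal to noise over triplicate slides.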 The note with it: WGA-A647 binding, 635 nm fluorescence, higher = more signal.

Experiment [9] concerns the target Luciferin 4-monooxygenase (Photinus pyralis) (UniProt P08659). The experiment can be described thus: firefly luciferase enzyme inhibitors, primary screen, biochemical, luminescence, purified enzyme, 2006 set (AID 1141).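 Also: cell-free assay with purified firefly luciferase at 100 ng per well in PBS; test concentration not given here.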 Conditions: SteadyGlo luminescence, 30 min, higher = more signal, called active from +8 up or from −8 down.
Experiment [10] deals with Wnt5a (protein binding on small-molecule microarray). The experiment can be described thus: Wnt5a binders on small-molecule microarray, primary screen, biophysical, 635/667 nm fluorescence (AID 1142).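 Also: fluorescence read at 667 nm with signal to noise per printed feature.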 The note with it: 635 nm fluorescence, higher = more signal.
The nature of experiment [11]: cell viability in Huh7 cells, primary screen, cytotoxicity control for HCV replication inhibitor project, CellTiter-Glo luminescence, basal, 48 h (AID 1143).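 Also: Huh7 hepatoma cells carrying a hepatitis C replication reporter with no stimulus; test concentration not given here.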 The note with it: Huh7 HCV replicon, higher = more signal, called active from +8 up or from −8 down.
Experiment [12] in a line: P. aeruginosa biofilm formation inhibitors, primary screen, PAO1 strain, BacTiter-Glo luminescence, LB-PBS (AID 1144). Conditions: 12 h, higher = more signal.
Experiment [13] is described as follows: CREB reporter modulators without forskolin, primary screen, cell-based, PC12, CRE-LacZ reporter, unstimulated (AID 1145). The note with it: no forskolin, luminescence, 4.5 h, higher = more signal, called active from +8 up or from −8 down.
The nature of experiment [14]: CREB reporter modulators under forskolin, primary screen, cell-based, PC12, CRE-LacZ reporter, forskolin-stimulated (AID 1146).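 Also: PC12 cells with 6xCRE LacZ reporter stimulated by forskolin 10 µM; beta-galactosidase reporter signal reflecting CREB driven transcription.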 Conditions: luminescence, 4.5 h, higher = more signal, called active from +8 up or from −8 down.
Experiment [15] addresses Streptavidin (Streptomyces avidinii) (UniProt P22629). The experiment can be described thus: streptavidin binders on small-molecule microarray, primary screen, artefact control for SMM compound annotation, biophysical, 635/667 nm fluorescence (AID 1147).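 Also: signal reflects streptavidin binding to arrayed compounds as a control protein.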 The note with it: streptavidin binding, higher = more signal.
A short description of experiment [16]: small-molecule binders of probe aInhba, primary screen, biochemical, small-molecule microarray, 635/667 nm fluorescence (AID 1148).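 Also: score merges 667nm spot fluorescence with signal-to-noise for antibody binding to printed compounds.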 The note with it: higher = more signal.
The target in experiment [17] is Torsin-1A (Homo sapiens) (UniProt O14656). The experiment can be described thus: torsin A binders from cell lysate, primary screen, small-molecule microarray, wild-type, 635/667 nm (AID 1149). Conditions: COS7 hTOR1A-WT lysate, 635 nm fluorescence, higher = more signal.
Sequence of Torsin-1A (Homo sapiens) (O14656 whole entry, looked up): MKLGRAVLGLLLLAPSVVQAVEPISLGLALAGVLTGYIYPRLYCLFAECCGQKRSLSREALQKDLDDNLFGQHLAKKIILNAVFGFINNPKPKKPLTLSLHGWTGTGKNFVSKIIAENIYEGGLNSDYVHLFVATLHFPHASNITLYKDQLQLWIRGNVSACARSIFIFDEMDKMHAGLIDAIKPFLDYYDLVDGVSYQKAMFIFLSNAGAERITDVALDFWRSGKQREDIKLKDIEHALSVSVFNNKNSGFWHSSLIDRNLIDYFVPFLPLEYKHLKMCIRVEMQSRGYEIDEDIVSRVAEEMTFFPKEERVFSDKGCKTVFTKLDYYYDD
Experiment [18] shares this target. The experiment can be described thus: small-molecule binders of mutant TOR1A in lysate, primary screen, cell lysate, small-molecule microarray, COS7 lysate, 635/667 nm fluorescence (AID 1150).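 Also: score pools 667 nm emission and signal to noise measuring lysate protein binding.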 Conditions: COS7 hTOR1A mutant lysate, 635 nm fluorescence, higher = more signal.
Experiment [19] relates to Sonic hedgehog protein (Shh). The experiment can be described thus: small-molecule binders of Shh protein, primary screen, biochemical, small-molecule microarray, 635/667 nm fluorescence (AID 1151).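 Also: Shh protein binding to compounds spotted on small-molecule microarray slides; score combines spot fluorescence intensity with signal-to-noise across triplicate slides.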 The note with it: small-molecule microarray binding, 635 nm fluorescence; higher = more signal.

Sequence of Streptavidin (Streptomyces avidinii) (P22629 whole entry, looked up): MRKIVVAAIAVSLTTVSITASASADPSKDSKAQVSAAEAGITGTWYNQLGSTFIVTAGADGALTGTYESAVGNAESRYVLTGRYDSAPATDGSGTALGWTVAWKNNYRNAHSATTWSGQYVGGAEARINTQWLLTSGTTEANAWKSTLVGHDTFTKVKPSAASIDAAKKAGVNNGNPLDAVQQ
Sequence of Fibroblast growth factor 2 (Homo sapiens) (P09038 whole entry, looked up): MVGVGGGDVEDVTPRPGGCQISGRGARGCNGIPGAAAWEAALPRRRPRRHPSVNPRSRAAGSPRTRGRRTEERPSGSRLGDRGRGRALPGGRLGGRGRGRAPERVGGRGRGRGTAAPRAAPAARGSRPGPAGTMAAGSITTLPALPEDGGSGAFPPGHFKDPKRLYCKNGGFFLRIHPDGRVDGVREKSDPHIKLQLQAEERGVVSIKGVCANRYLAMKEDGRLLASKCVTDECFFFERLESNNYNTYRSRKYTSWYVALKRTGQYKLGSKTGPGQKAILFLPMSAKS
Sequence of Luciferin 4-monooxygenase (Photinus pyralis) (P08659 whole entry, looked up): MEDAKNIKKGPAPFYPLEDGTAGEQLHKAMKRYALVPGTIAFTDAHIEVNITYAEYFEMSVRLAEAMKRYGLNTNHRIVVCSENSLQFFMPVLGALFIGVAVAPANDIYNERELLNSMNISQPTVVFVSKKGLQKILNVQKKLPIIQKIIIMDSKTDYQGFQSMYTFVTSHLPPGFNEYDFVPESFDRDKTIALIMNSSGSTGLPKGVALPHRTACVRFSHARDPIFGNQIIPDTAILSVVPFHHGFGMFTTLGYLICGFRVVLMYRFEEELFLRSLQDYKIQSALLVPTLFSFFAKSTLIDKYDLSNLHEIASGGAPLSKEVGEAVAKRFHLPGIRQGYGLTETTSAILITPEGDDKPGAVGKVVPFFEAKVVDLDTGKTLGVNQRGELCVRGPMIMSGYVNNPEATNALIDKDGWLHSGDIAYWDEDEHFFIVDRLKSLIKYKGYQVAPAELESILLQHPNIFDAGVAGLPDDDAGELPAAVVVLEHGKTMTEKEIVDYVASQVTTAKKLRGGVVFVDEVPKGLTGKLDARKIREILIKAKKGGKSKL

On to `COCC(=C=CC[C@H](O)c1ccccc1OCCO)C[C@H](O)c1cc(Cl)cc(Cl)c1O`, for which the composite z-score in experiment [1] is -0.058; in [2] it was 0.914; in [3], 0.469; in experiment [4] it was 0.974; in experiment [5], 0.888; in experiment [6] it was 1.59. For the same compound, the composite z-score is 0.685 in the experiment with Lefty1; 0.351 in experiment [8]; 0.626 in experiment [10]; 0.423 in [15]; -0.0877 in [16]; -0.256 with Torsin-1A (Homo sapiens) [17]. For the same compound, the composite z-score with Torsin-1A (Homo sapiens) [18] worked out at 1.72; in experiment [19] it was 1.37. Also, the z-score in experiment [7] was -0.54; in experiment [9], -1.28 (inactive); in experiment [11], -8.22 (active); in experiment [12] it was 0.421 (inactive); in experiment [13], 24.4 (active); in [14], -0.753 (inactive).
For the compound `O=C(O)[C@@]1(CCS(=O)(=O)c2ccccc2)COC(c2ccc(OCCCO)cc2)=N1`, the composite z-score is -0.777 in experiment [1]; -0.0191 in experiment [2]; -0.283 in experiment [3]; -1.2 in experiment [4]; 0.0153 in [5]; -0.23 in [6]. In addition, the composite z-score was -1.34 with Lefty1; -0.0996 in experiment [8]; -0.142 in experiment [10]; -0.439 in [15]; -0.108 in experiment [16]; -0.792 with Torsin-1A (Homo sapiens) [17]. Moreover, the composite z-score is 0.333 with Torsin-1A (Homo sapiens) [18] and -1.03 in experiment [19]. Besides, the z-score is -0.487 in [7]; 0.299 (inactive) in experiment [9]; 0.122 (inactive) in [11]; 1.98 (inactive) in [12]; -0.389 (inactive) in [13]; -0.298 (inactive) in experiment [14].
For `C=CCOC(=O)[C@@H]1[C@H]2C(=O)O[C@H](c3ccccc3)[C@H](c3ccccc3)N2[C@H](c2ccc(OCCOC(=O)[C@@H]3C[C@@H]4C(=O)N[C@@H](Cc5ccccc5)C(=O)N4[C@@H]3c3ccc(O)cc3)cc2)[C@@]12C(=O)Nc1ccc(I)cc12`, the composite z-score in experiment [1] was found to be 1.11; in [2] it was 0.947; in [3] it was 0.375; in experiment [4], 0.799; in [5] it was 1.41; in [6] it was 1.61. In addition, the composite z-score is 1.41 in the experiment with Lefty1; 0.844 in experiment [8]; 0.425 in [10]; 0.122 in experiment [15]; 0.0154 in [16]; 0.521 in the experiment with Torsin-1A (Homo sapiens) [17]. The composite z-score with Torsin-1A (Homo sapiens) [18] worked out at 0.38; in experiment [19] it was 2.22. Besides, the z-score in experiment [7] is -1.53; in experiment [9], 0.304 (inactive); in experiment [11], -1.28 (inactive); in [12], -0.606 (inactive); in [13], -0.537 (inactive); in [14] it was -0.526 (inactive).
On to `COc1cc(OC)c(C(O)C2C=CC3C(=O)NC(=O)C3N2Nc2ccc(Cl)cc2Cl)cc1Br` (stereo not given), for which the composite z-score came to 1.29 in [1]; 1.22 in experiment [2]; 0.859 in experiment [3]; 0.786 in [4]; 0.677 in [5]; 0.518 in experiment [6]. Also, the composite z-score in the experiment with Lefty1 is 0.0498; in [8], 1.07; in experiment [10], 0.153; in [15] it was 1.64; in experiment [16] it was 0.0111; in the experiment with Torsin-1A (Homo sapiens) [17], -0.241. In addition, the figures for the composite z-score (in the experiment with Torsin-1A (Homo sapiens) [18]; in experiment [19]) were 0.414 and -0.366, respectively. Moreover, the z-score is -0.824 in [7]; 0.719 (inactive) in [9]; -2.57 (inactive) in [11]; -0.835 (inactive) in experiment [12]; 0.433 (inactive) in experiment [13]; -0.919 (inactive) in [14].
With `COCCCNC(=O)C1N=C(c2ccc(OCCCO)cc2)N(c2ccccc2)O1` (stereo not given), the composite z-score was found to be 1.38 in [1]; 1.03 in experiment [2]; 0.234 in [3]; 0.95 in experiment [4]; 1.11 in [5]; 0.555 in experiment [6]. The composite z-score worked out at 0.517 in the experiment on Lefty1; 0.569 in experiment [8]; 0.282 in experiment [10]; 0.51 in [15]; 0.151 in experiment [16]; 0.777 in the experiment with Torsin-1A (Homo sapiens) [17]. In addition, the composite z-score turned out to be 0.442 in the experiment with Torsin-1A (Homo sapiens) [18] and 0.264 in experiment [19]. Also, the z-score was 0.735 in experiment [7]; -10.5 (active) in experiment [9]; -2.78 (inactive) in experiment [11]; 0.708 (inactive) in [12]; -0.207 (inactive) in [13]; 0.72 (inactive) in [14].
